Our source for the z-score values is PubChem BioAssay AID1508600 (Functional Genomics Laboratory (NCATS/FGL), 2020).

Hit rate of the full screen: of about 53,000 sequences, about 3,700 (7%) were called active. The full list was thinned out, with actives kept by preference. Values without a mark were called inactive.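 How the source made its calls: active means gene knockdowns whose robust z-score for IL-1 alpha signal is at least 2 or at most -2, so actives lie on both sides; inactive means the rest.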

The nature of this assay: Components of the Cytosolic LPS Sensing Pathway: Gene Identification via Genome-wide siRNA Screen.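 Further: robust z of the log signal after scaling to non-targeting control siRNA wells of the plate.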 To be noted: RAW264.7 macrophages, IL-1a HTRF, actives lie on both sides, screened at 100 nM (by protocol), cells primed 5 h with Pam3CSK4 first. In a few lines:
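RAW264.7; siRNA 100 nM final, RNAiMAX, 48h 37 degrees C; Pam3CSK4 5 h; LipidA + TransIT-TKO 24 h; IL-1a HTRF; CellTiter-Glo viability; robust z vs negative-control median.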
With GGGUAUUUCCACUUCAUAGTT against Acsm2, the z-score was 1.59.

Consider GCCCUUCGUGAUGAAGAAUTT against B4galt3, for which the z-score is 0.829. Take GCCUUAAUACUCACCAGGGTT against Zscan2: the z-score is 0.702.

Turning to GGAGGUCCAGAAGAAUUAUTT against Pam16, the z-score is 0.957. In the case of GGCAUUCAGAGCUGAUUCATT against Mia3 it was 0.93; in that of GGACAAACAAGUGAAAUACTT against Morf4l1, 0.209.

As to GGAACGUGUUCAAAAGAGUTT against Sos1, the z-score is 2.22 (active). With GGUGGAAGAUUAGUGACUUTT against Trim38, the z-score is 1.63. For the sequence CCUUCGUGUUCACUUUAAGTT against Rpl17, the z-score is -1.5. As for GCUUUUGCCCGAUGGAUUUTT against Plpp3, the figure is 0.136; as for GCAGAACCGCCAACCAACATT against Smarcc2, -2.03 (active). In the case of GGCUCAAAGAAUAUGCCAATT against Rad54b it was 0.99; in that of GGCCAUUUGGAAACUAUUATT against Anapc11, -0.109; in that of GGGUAAACACCCAUUUAGCTT against Lbx2, -0.156.

As to GCUCUACCGUUAAGUUAUUTT against Eif4e2, the z-score is 0.499. As for GGAGCACAAUAGUAAACUATT against Polr1a, the z-score is 2.78 (active).

Turning to GGUGUCUGAUGAUGAAUAUTT against Cnnm3, the z-score was 0.322. In the case of GCCAGGAAUCACAAGAGCUTT against Mtg1 it was 0.571; in that of GGAAAAAAUGGAAAACUGGTT against Polr1b, -0.965. In the case of GGUGAACAGAAGGACAGAUTT against Gm4736, the z-score was 0.479. GGUCUACGCUAUCCUAGUUTT against Grin1: the z-score was -2.23 (active). As to GCAGGAGUCAAAUUUUCUATT against Nemp1, the z-score is -0.795. As for GGUACUGACGCAUCUGAGGTT against Spata5l1, the figure is 1.53. As for CGAAAGCACACACGUAGAATT against Erdr1, the figure is 0.391; as for GGUUAAUCUUAACAACAUCTT against Tmod1, 0.266; as for GCGACUAGUAGUGCAUGAATT against Wdr13, -0.434. GCUCUUGUUAUUUACGUCGTT against Lgi1: the z-score is 0.478.

As to GCCUUUCUUCUGUCAAUGATT against Olfr281, the z-score was 2.38 (active).

As to GGCAUUGGCAUUUUUAUAGTT against 9530056K15Rik, the z-score was -0.879. In the case of GGAAGUCCUUGCAUUCCUCTT against Dlec1 it was 0.816. As for GGAUACCACUUUAGAACCATT against Fgfr2, the figure is 0.484; as for GGUCCUCAAUGAAAUGAGATT against Krt12, 1.05. As for CCGCCUAAAUGACUUGACATT against Fbxw14, the figure is -1.1.

Take GGAAGAGAGAUUCCUAUAGTT against Sec11a: the z-score was -2.03 (active).

With “GCACGAUGUACCUGAAUCUTT against Ifitm5”, the z-score was 0.387.

Take CCAACCAAAGAUGAAUUGUTT against Usp19: the z-score was -0.445.

As for GAGCUCUGCAUUUGGUUAGTT against Fam98b, the z-score is 0.0904. As for GCCUGAUAGUGCAGAAACATT against Rabl2, the figure is -0.233. As for GGUGCCCACUAACUUAGAATT against Tbx21, the figure is 2.3 (active); as for GGCAUGUAGGGUUUUGUUUTT against 9830163H01Rik, -0.605; as for GGCAGCAUGAUUAUUUCAATT against Gm4861, -0.0747. In the case of GGUAUUCUGGCAAGACCACTT against Aatf it was 1.31; in that of GGGAGCCAAAGUGAGAUUUTT against Azin2, 0.736. As for GCGAUUGUCAUUCUCUUUUTT against Jak3, the z-score is 0.711.

Regarding GGACACCACGUUCACCAAGTT against Rbm38, the z-score is -0.36.

With GGAGGCUGUCUGUCUAAUATT against Trim39, the z-score is 0.25.

Regarding GGAACGAGUUUUGAAAAAATT against Creb3l3, the z-score was 0.073. As for GGGCCAUAAGAUCUGUACUTT against Ccl24, the figure is 0.472.

On to GGCAGAAGCAGAUAUUAGATT against Rbmxl1, for which the z-score is 2.23 (active). As for GCUCUACCCAAUCAAGACCTT against Asb14, the figure is 0.31; as for GGCUGAAGACACUGAACACTT against Olfr643, -2.51 (active). In the case of GCACCUAAUGAUCACAGUGTT against Nrip3 it was 0.393. As for GGACCUGACCUACUCGUGUTT against Rxrb, the figure is -0.216; as for GCAAACGACUGUGACAAAATT against Ly6m, -0.0028. Regarding CCUUGUAUGGAGAUAUUCCTT against Aph1b, the z-score is -0.573. On to GGAAAUACGGCAGAACCCUTT against Kcnk9, for which the z-score is -2.54 (active). As for CGUAGCCGAGAAGACCCUATT against Shh, the figure is 0.0734; as for GGUCAUUUCAAGUGCUAAGTT against Adgra1, 2.76 (active). As for GGUGCCAGAUGUCAAGAAATT against Rpn2, the figure is -0.685. As for GGUAGUAGGAGGAAUGACGTT against Ccdc93, the figure is -0.353; as for AGCCGAUCCUGUGCCUGUUTT against Dnph1, 0.592. As for GGCAAGAAGUGUGAUGAACTT against Kansl3, the z-score was -2.81 (active). As for GGUACAUGAUCAAUUUAGATT against Tspyl4, the figure is 0.726. In the case of GGUUAAUGAGCUCUGUAAATT against Pknox1 it was -0.508; in that of GGAAUUCAUGAAGUAUAACTT against Myo5c, 0.941.

Consider GGAGUCUUGCUCUAUAUAATT against Arpc5, for which the z-score was 1.26.

On to GCUGCCUCUUUCUUUGCUUTT against Pllp, for which the z-score was -0.769. In the case of CCGGAAAACAAAAUUGCUATT against Obp1a, the z-score was 0.492. As for GGUCUCACAAAAACAGUUCTT against Casq2, the figure is -0.317; as for “GGUCUCAAGUUUUACAUUCTT against Prss35”, 2.2 (active); as for GGUUUGCAAUAAUUUUCCCTT against Cyp2c66, -0.0991. As for CGCAAGAGUUCCUUUUUUUTT against Sla, the figure is 0.671. In the case of GCAGCUAAAACAAGUUUGATT against Sntg2 it was -0.565; in that of GCUCCAAAUUAAAUUUUGCTT against Irf9, 0.768. Take GGACUUCCAGAUCCAACCUTT against Robo4: the z-score was -0.867. As for GAGGGACUGUAAUGUUGACTT against Olfr560, the figure is 0.0877. As for GGAAACUUGUUGAAGAGAUTT against Ptprz1, the figure is 2.37 (active); as for GGAGUAACUAUUCCCAAUUTT against Herc1, 1.41; as for GCUUUCUUACCAAGAGUCATT against Vsig8, -2.89 (active). In the case of GCAGAUACCAUGAUACAGUTT against Med20 it was -0.154; in that of GGAAACUUUUACUUCACAGTT against P3h1, -0.322; in that of “GCCUCAGCAUUACCACUAUTT against Pof1b”, -1.86. Consider GCUACAGUUUGUGGGUGACTT against Zmynd15, for which the z-score was 0.11. GGCUAAAGAGUCCUCGGUGTT against Serpina5: the z-score was 0.594. With CCUGAAAACCAUGCAAUACTT against Tas2r125, the z-score is -2.37 (active). In the case of GCUGUUGUUCAAUGCCCUGTT against Olfr392 it was -0.616; in that of “GGACCAGCUAAAUAUUAGUTT against Rgs2”, -0.315. With GCCAAUAGUAACCAGCCAGTT against Prkab1, the z-score is -2.07 (active). In the case of GCUAUCCUCAAUUGCACACTT against Atxn3 it was 1.49. In the case of CCCAUACAAAGCACUUACATT against Otub1, the z-score was 0.589. As for GGUGGUGAGCAUCUACUAUTT against Alox5, the figure is 0.565; as for GGCUUCCUUCAGUGAGAAUTT against 1810065E05Rik, -2.02 (active); as for CGGCAGUCGUGAGACAUAUTT against Camk1d, -1.01.

Take GGCUUUGUUAGUCUAUGACTT against Dzip1l: the z-score is -0.552.

Turning to GAAAAACUGCUGUUUUGGATT against Ly6g6d, the z-score is 1.87. As for GGUCCAAUGGAUUUUGUUUTT against Pxdc1, the z-score was 2.06 (active). As for CCCACUAAGGAGAUCAGUUTT against Lasp1, the figure is 1.32; as for GCAUUUCAGCAGAACAAUATT against Phldb1, 0.5; as for CGACAUAGCUUCUGUACUGTT against Spaca9, -1.42. As for CCCACAGGGAUUUAUUUAUTT against Slc37a1, the figure is -0.362. Turning to GGUCGUUCAGAAGCACCAGTT against Aldh16a1, the z-score is -1.31. For the sequence GGGAAAGCACUCCAACACATT against Frem1, the z-score was -2.12 (active).

Turning to GCCAAUAAUCCACAGGCAATT against Ryk, the z-score is -0.577. As for GAUUCUUGUCGCUCAUAGCTT against Vmn1r52, the figure is -0.535; as for GGCUUUCACGCUUUGACAATT against Ap1m2, 0.209. In the case of CGGUUCUUCCAUCAAAUGGTT against Prodh it was 1.07; in that of CCUUUCAAGGAGAUAUAAUTT against Gcm2, 0.65.
